Reference: PubChem BioAssay AID1159580 (chemical genetic matrix, 2015)
Values joined by “and” are separate entries in the source; they are usually repeats but may differ in a detail not shown here. Equal entries are not always repeated. The campaign covered roughly 5,500 compounds. About 2,000 (36%) were called active. Not shown: some 18% with an inconclusive outcome. No stated cut-off is given here; in the data, active means normalized growth mostly below about 0.91 (no sharp cut-off); inconclusive means no clear call, values can overlap the other calls; inactive means mostly above about 0.92. This is one part of the list.

Assay: chemical genetic growth profiling, strain panel (AID 1159580);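 further: tested at 20 µM; growth read once vehicle control cultures reached saturation at 30 °C; 1 = growth at the plate median or of vehicle wells; lower values mean less growth of the strain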
Details: S. cerevisiae deletion strains, growth OD

Measured: normalized growth

CCCCC(=O)O[C@]1(C(=O)CO)[C@@H](C)CC2C3CCC4=CC(=O)C=C[C@]4(C)[C@@]3(F)C(O)C[C@@]21C (stereo partly drawn)
inactive: locus YAL013W, strain DEP1, active compounds read low 0.968 | locus YAL021C, strain ccr4, active compounds read low 0.982 | locus YAL026C, strain drs2, active compounds read low 1.01 | locus YAL030W, strain snc1, active compounds read low 0.981 | locus YBL061C, strain skt5, active compounds read low 0.978 | locus YBR009C, strain hhf1, active compounds read low 0.99 | locus YBR021W, strain FUR4, active compounds read low 0.986 | locus YBR023C, strain chs3, active compounds read low 0.98 | locus YBR171W, strain sec66, active compounds read low 0.941 | locus YBR229C, strain ROT2, active compounds read low 0.99 | locus YBR231C, strain swc5, active compounds read low 0.948 | locus YBR279W, strain paf1, active compounds read low 0.991 | locus YCL011C, strain gbp2, active compounds read low 0.99 | locus YCL016C, strain dcc1, active compounds read low 1.01 | locus YCL029C, strain bik1, active compounds read low 0.981 | locus YCL069W, strain vba3, active compounds read low 0.989 | locus YCR088W, strain abp1, active compounds read low 0.997 | locus YDL005C, strain med2, active compounds read low 0.972 | locus YDL035C, strain GPR1, active compounds read low 1.03 | locus YDL040C, strain nat1, active compounds read low 0.975 | locus YDL074C, strain BRE1, active compounds read low 0.979 | locus YDL101C, strain DUN1, active compounds read low 0.961 | locus YDL134C, strain PPH21, active compounds read low 1 | locus YDL185W, strain tfp1, active compounds read low 0.97 | locus YDL192W, strain arf1, active compounds read low 0.978 | locus YDR001C, strain nth1, active compounds read low 0.986 | locus YDR069C, strain doa4, active compounds read low 0.968 | locus YDR101C, strain arx1, active compounds read low 0.998 | locus YDR137W, strain rgp1, active compounds read low 0.979 | locus YDR159W, strain sac3, active compounds read low 0.974 | locus YDR162C, strain NBP2, active compounds read low 1.01 | locus YDR195W, strain ref2 0.963 | locus YDR297W, strain sur2, active compounds read low 0.975 | locus YDR318W, strain mcm21, active compounds read low 0.996 | locus YDR334W, strain swr1, active compounds read low 0.988 | locus YDR335W, strain msn5, active compounds read low 0.977 | locus YDR388W, active compounds read low 0.982 | locus YDR392W, strain spt3, active compounds read low 1.07 | locus YDR502C, strain sam2, active compounds read low 0.988 | locus YEL003W, strain gim4, active compounds read low 0.987 | locus YEL037C, strain rad23, active compounds read low 0.991 | locus YEL061C, strain CIN8 (second series), active compounds read low 0.991 | locus YEL061C, strain CIN8, active compounds read low 0.995 | locus YER015W, strain faa2, active compounds read low 0.979 | locus YER016W, strain bim1, active compounds read low 1.02 | locus YER110C, active compounds read low 0.982 | locus YER111C, strain swi4, active compounds read low 0.968 | locus YER155C, strain BEM2 (second series), active compounds read low 0.981 | locus YER155C, strain BEM2, active compounds read low 1.01 | locus YER167W, strain BCK2, active compounds read low 1.01 | locus YFR010W, strain ubp6, active compounds read low 0.95 | locus YGL078C, strain dbp3, active compounds read low 0.99 | locus YGL086W, strain mad1, active compounds read low 0.982 | locus YGL167C, strain pmr1, active compounds read low 0.959 | locus YGL173C, strain kem1, active compounds read low 0.96 | locus YGL227W, strain vid30, active compounds read low 0.97 | locus YGL240W, strain doc1, active compounds read low 0.945 | locus YGL248W, strain PDE1, active compounds read low 0.962 | locus YGL253W, strain hxk2, active compounds read low 0.985 | locus YGR078C, strain PAC10, active compounds read low 0.969 | locus YGR135W, strain pre9, active compounds read low 0.977 | locus YGR252W, strain gcn5, active compounds read low 1.02 | locus YHR013C, strain ard1, active compounds read low 0.996 | locus YHR027C, strain rpn1, active compounds read low 0.986 | locus YHR030C, strain SLT2, active compounds read low 0.991 and 0.976 | locus YHR079C, strain IRE1 (second series), active compounds read low 1 | locus YHR079C, strain IRE1, active compounds read low 0.977 | locus YHR094C, strain hxt1, active compounds read low 0.983 | locus YHR129C, strain ARP1, active compounds read low 0.983 | locus YHR142W, strain chs7, active compounds read low 0.943 | locus YHR200W, strain rpn10, active compounds read low 0.992 | locus YIL066C, strain RNR3, active compounds read low 1.01 | locus YIL073C, strain SPO22, active compounds read low 1.01 | locus YIL125W, strain kgd1, active compounds read low 0.97 | locus YIR030C, strain dcg1, active compounds read low 0.992 | locus YJL092W, strain hpr5, active compounds read low 0.976 | locus YJL095W, strain BCK1 (second series), active compounds read low 0.982 | locus YJL095W, strain BCK1, active compounds read low 0.888 and 0.991 | locus YJL115W, strain asf1, active compounds read low 0.965 | locus YJL129C, strain trk1, active compounds read low 0.943 | locus YJL134W, strain LCB3, active compounds read low 0.994 | locus YJL154C, strain vps35, active compounds read low 0.972 | locus YJL164C, strain tpk1, active compounds read low 0.988 | locus YJL166W, strain qcr8, active compounds read low 0.941 | locus YJL168C, strain set2, active compounds read low 0.983 | locus YJL187C, strain SWE1 (second series), active compounds read low 0.933 | locus YJR043C, strain POL32, active compounds read low 1.03 | locus YJR066W, strain TOR1, active compounds read low 0.958
